# Reference: the supplement of paper PMC8728848
# Shown is part of a subset that was picked to be rich in the strongest signals.
# B1: MPA (Maclura pomifera), P18674 (protein)
# chain: GVTFDDGAYTGIREINFEYNSETAIGGLRVTYDLNGMPFVAEDHKSFITGFKPVKISLEFPSEYIVEVSGYVGKVEGYTVIRSLTFKTNKQTYGPYGVTNGTPFSLPIENGLIVGFKGSIGYWLDYFSIYLSL
# What was measured:
# Assay in all cases: glycan array binding signal (z-score within array); higher = stronger binding
# Details in all cases: glycan notation: IUPAC condensed, linker removed
# [1] = target: GlcNAc(b1-3)Gal(b1-4)GlcNAc(b1-3)Gal(b1-4)GlcNAc(b1-2)Man(a1-3)[GlcNAc(b1-3)Gal(b1-4)GlcNAc(b1-3)Gal(b1-4)GlcNAc(b1-2)Man(a1-6)]Man(b1-4)GlcNAc(b1-4)GlcNAc
# Procedure, shortened: (§1)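 Glycan array data were curated from 3228 arrays in the Consortium for Functional Glycomics database and kept only where the protein sequence was available. Glycan names were converted to IUPAC-condensed notation, and columns mapping to the same glycan were averaged. The binding signal is a within-array Z-score, averaged across arrays of the same protein sequence at different concentrations or buffers and across linkers. Negative Z-scores can be read as non-binding.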
# [2] = target: GlcNAc(b1-3)Gal(b1-4)GlcNAc(b1-3)Gal(b1-4)GlcNAc(b1-3)Gal(b1-4)GlcNAc(b1-2)Man(a1-3)[GlcNAc(b1-3)Gal(b1-4)GlcNAc(b1-3)Gal(b1-4)GlcNAc(b1-3)Gal(b1-4)GlcNAc(b1-2)Man(a1-6)]Man(b1-4)GlcNAc(b1-4)[Fuc(a1-6)]GlcNAc
# Procedure, shortened: as §1
# [3] = target: GlcNAc(b1-3)Gal(b1-4)GlcNAc(b1-3)Gal(b1-4)GlcNAc(b1-3)Gal(b1-4)GlcNAc(b1-2)[GlcNAc(b1-3)Gal(b1-4)GlcNAc(b1-3)Gal(b1-4)GlcNAc(b1-3)Gal(b1-4)GlcNAc(b1-6)]Man(a1-6)[GlcNAc(b1-3)Gal(b1-4)GlcNAc(b1-3)Gal(b1-4)GlcNAc(b1-3)Gal(b1-4)GlcNAc(b1-2)Man(a1-3)]Man(b1-4)GlcNAc(b1-4)[Fuc(a1-6)]GlcNAc
# Procedure, shortened: as §1
# [4] = target: GlcNAc(b1-3)Gal(b1-4)GlcNAc(b1-3)Gal(b1-4)GlcNAc(b1-3)Gal(b1-4)GlcNAc(b1-3)Gal(b1-4)GlcNAc(b1-2)[GlcNAc(b1-3)Gal(b1-4)GlcNAc(b1-3)Gal(b1-4)GlcNAc(b1-3)Gal(b1-4)GlcNAc(b1-3)Gal(b1-4)GlcNAc(b1-6)]Man(a1-6)[GlcNAc(b1-3)Gal(b1-4)GlcNAc(b1-3)Gal(b1-4)GlcNAc(b1-3)Gal(b1-4)GlcNAc(b1-3)Gal(b1-4)GlcNAc(b1-2)Man(a1-3)]Man(b1-4)GlcNAc(b1-4)[Fuc(a1-6)]GlcNAc
# Procedure, shortened: as §1
# [5] = target: GlcNAc(b1-3)Gal(b1-4)GlcNAc(b1-3)Gal(b1-4)GlcNAc(b1-3)GalNAc
# Procedure, shortened: as §1
# [6] = target: GlcNAc(b1-4)GlcNAc(b1-4)GlcNAc(b1-4)GlcNAc(b1-4)GlcNAc(b1-4)GlcNAc
# Procedure, shortened: as §1
# [7] = target: Man(a1-2)Man(a1-2)Man(a1-6)[Man(a1-3)]Man
# Procedure, shortened: as §1
# [8] = target: Man(a1-2)Man(a1-3)[Man(a1-2)Man(a1-6)]Man(a1-6)[Man(a1-2)Man(a1-2)Man(a1-3)]Man
# Procedure, shortened: as §1
# [9] = target: Neu5Ac(a2-3)Gal(b1-3)GalNAc(b1-4)[Neu5Ac(a2-3)]Gal(b1-4)Glc
# Procedure, shortened: as §1
# [10] = target: Neu5Ac(a2-3)Gal(b1-3)GalNAc(b1-4)[Neu5Ac(a2-8)Neu5Ac(a2-3)]Gal(b1-4)Glc
# Procedure, shortened: as §1
# [11] = target: Neu5Ac(a2-3)Gal(b1-3)GlcNAc(b1-2)Man
# Procedure, shortened: as §1
# [12] = target: Neu5Ac(a2-3)Gal(b1-3)[Neu5Ac(a2-6)]GalNAc
# Procedure, shortened: as §1
# [13] = target: Neu5Ac(a2-3)Gal(b1-4)GlcNAc(b1-2)[Neu5Ac(a2-3)Gal(b1-4)GlcNAc(b1-6)]Man(a1-6)[Neu5Ac(a2-3)Gal(b1-4)GlcNAc(b1-2)Man(a1-3)][GlcNAc(b1-4)]Man(b1-4)GlcNAc(b1-4)GlcNAc
# Procedure, shortened: as §1
# [14] = target: Neu5Ac(a2-3)Gal(b1-4)GlcNAc(b1-3)Gal(b1-4)GlcNAc(b1-3)Gal(b1-4)GlcNAc(b1-2)Man(a1-3)[Neu5Ac(a2-3)Gal(b1-4)GlcNAc(b1-3)Gal(b1-4)GlcNAc(b1-3)Gal(b1-4)GlcNAc(b1-2)Man(a1-6)]GalNAc
# Procedure, shortened: as §1
# [15] = target: Neu5Ac(a2-6)Gal(b1-4)GlcNAc(b1-3)Gal(b1-4)GlcNAc(b1-3)Gal(b1-4)GlcNAc(b1-2)Man(a1-3)[Neu5Ac(a2-6)Gal(b1-4)GlcNAc(b1-3)Gal(b1-4)GlcNAc(b1-3)Gal(b1-4)GlcNAc(b1-2)Man(a1-6)]GalNAc
# Procedure, shortened: as §1
# [16] = target: Neu5Ac(a2-6)GlcNAc(b1-4)GlcNAc
# Procedure, shortened: as §1
# [17] = target: Neu5Ac(a2-8)Neu5Ac(a2-3)[GalNAc(b1-4)]Gal(b1-4)Glc
# Procedure, shortened: as §1
# [18] = target: Neu5Ac(a2-8)Neu5Ac(a2-8)Neu5Ac(a2-3)[Gal(b1-3)GalNAc(b1-4)]Gal(b1-4)Glc
# Procedure, shortened: as §1
# Neu5Gc(a2-3)Gal(b1-4)Glc = target: Neu5Gc(a2-3)Gal(b1-4)Glc
# Procedure, shortened: as §1
# [19] = target: Neu5Gc(a2-8)Neu5Gc(a2-3)Gal(b1-4)GlcNAc(b1-3)Gal(b1-4)GlcNAc
# Procedure, shortened: as §1
binder,measurement,setting,value
B1,glycan array binding signal (z-score),[1],3.5
same,glycan array binding signal (z-score),[2],5.73
same,glycan array binding signal (z-score),[3],4.46
same,glycan array binding signal (z-score),[4],0.56
same,glycan array binding signal (z-score),[5],-0.343
same,glycan array binding signal (z-score),[6],-0.082
same,glycan array binding signal (z-score),[7],-0.161
same,glycan array binding signal (z-score),[8],-0.215
same,glycan array binding signal (z-score),[9],-0.301
same,glycan array binding signal (z-score),[10],-0.179
same,glycan array binding signal (z-score),[11],1.21
same,glycan array binding signal (z-score),[12],0.304
same,glycan array binding signal (z-score),[13],-0.334
same,glycan array binding signal (z-score),[14],3.56
same,glycan array binding signal (z-score),[15],6.71
same,glycan array binding signal (z-score),[16],-0.39
same,glycan array binding signal (z-score),[17],-0.273
same,glycan array binding signal (z-score),[18],-0.044
same,glycan array binding signal (z-score),Neu5Gc(a2-3)Gal(b1-4)Glc,-0.156
same,glycan array binding signal (z-score),[19],-0.219
